Hits are enriched below; roughly 3.7% of the tested compounds scored in any of these assays.
TIM10 inh: inhibits growth of TIM10 yeast strain. S. cerevisiae TIM10 strain growth, BacTiter-Glo luminescence, 24 h. inhibition, % at 10 µM. 330,000 compounds, 1.4% hits;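 active = inhibition of 40% or more at the single tested concentration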;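 also: wild-type TIM10 isogenic control strain grown at permissive 25 °C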
NLRP3 yeast inh: NALP3 inhibition in yeast | 330,000 compounds, 0.39% hits | Yeast reconstituted NLRP3/ASC/caspase-1, beta-gal luminescence, 24 h | inhibition, % at 10 µM;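 active = inhibition of 50% or more; inactive = inhibition below 50%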
tim23-1 inh: growth inhibitors of tim23-1 mutant yeast; S. cerevisiae tim23-1 growth, BacTiter-Glo luminescence, 24 h; 330,000 compounds, 1.3% hits; inhibition, % at 20 µM;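 active = growth inhibition of the mutant yeast at or above 50%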;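 also: temperature-sensitive mutant grown at 25 °C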
tim10-1 inh: growth inhibitors of tim10-1 mutant yeast; S. cerevisiae tim10-1 ts strain growth, BacTiter-Glo, 24 h; inhibition, % at 20 µM; 330,000 compounds, 2.2% hits;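 active = inhibition of at least 40%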;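 also: mutant grown at 25 °C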
PfHsp90 set2: growth inhibition of yeast expressing Plasmodium Hsp90; 310,000 compounds, 0.32% hits; AID 504621; S. cerevisiae expressing PfHsp90, BacTiter-Glo ATP, 48 h; yeast lacking PDR1 and PDR3 efflux regulators; inhibition, % at 9.4 µM;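 active = every replicate shows inhibition above about 80%, whatever the replicate mean, limit read from the data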
tim10-1 confirm: confirmation of tim10-1 mutant yeast growth inhibitors; AID 463213; shares compounds with tim10-1 inh; 7,400 compounds, 56% hits; S. cerevisiae tim10-1 ts strain growth, BacTiter-Glo, 24 h; inhibition, % at 20 µM;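 active = inhibition of yeast growth at or above a set limit in either of two repeat tests at 20 µM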;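 also: tim10-1 mutant grown at permissive 25 °C to find synthetic lethal compounds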
Each line names hits and unclear results; the compound was inactive in the other large screens (follow-up assays come after a bar, where shown).

O=C(CSCC(=O)Nc1ccccc1)N/N=C/c1c(O)ccc2ccccc12	tim10-1 inh 41.8 | tim10-1 confirm inactive
N/C(=N\OC(=O)c1cccc(Cl)c1)c1ccccn1	tim10-1 inh 45.3 | tim10-1 confirm 32.9
O=C(NC(=S)Nc1ccccc1N1CCCCC1)c1ccc(-c2cccc([N+](=O)[O-])c2)o1	tim10-1 inh 41 | tim10-1 confirm inactive
O=C(N(Cc1ccccc1)c1ccccn1)C12CC3CC(CC(C3)C1)C2	none (no result: PfHsp90 set2)
c1ccc2[nH]c(Cn3nnc4ccccc43)nc2c1	none
CCS(=O)c1ccccc1C(=O)OCC(=O)Nc1cccc(S(=O)(=O)N2CCCCC2)c1 (stereo unspecified)	none
COc1ccc(NC(=S)c2ccc3ccccc3n2)cc1	tim10-1 inh 56.3 | tim10-1 confirm inactive
Cc1cccc2c3nc4ccccc4nc3n(CCCN3C(=O)c4ccccc4C3=O)c12	none (no result: TIM10 inh, NLRP3 yeast inh, tim23-1 inh, tim10-1 inh)
COc1ccccc1NC(=O)c1ccc2c(c1)CCN2S(C)(=O)=O	none
COc1ccc(OC)c(CCNC(=O)Cn2cccc2C(=O)c2ccccc2)c1	none
CCCCN1CN(S(=O)(=O)c2ccc(OC)cc2)c2nc3ccccc3nc21	tim10-1 inh 46 | tim10-1 confirm inactive
COc1ccc(/C=C(\C#N)C(=O)N2COCC2(C)C)cc1	tim10-1 inh 47 | tim10-1 confirm 31
CC(=O)Nc1ccc(N2S(=O)(=O)c3ccccc3S2(=O)=O)cc1	tim10-1 inh 41 | tim10-1 confirm inactive
CC1=CC(C)(C)N2C(=O)C3(SCC(=O)N3c3ccc(O)cc3)c3cc(C)cc1c32 (stereo unspecified)	tim10-1 inh 42.7 | tim10-1 confirm inactive
Cc1ccc(NC(=S)N(Cc2cccc(Br)c2)CC2CCC(C(=O)O)CC2)cc1Cl (stereo unspecified)	none
CN1/C(=C/C2CC(=O)N(c3cccc4ccccc34)C2=O)C(C)(C)c2ccccc21 (stereo unspecified)	tim10-1 inh 50.7 | tim10-1 confirm 39.0
CC(C)c1ccccc1OCCCCCN1CCOCC1	none (no result: PfHsp90 set2)
O=C(NCCO)/C(=C\c1ccc([N+](=O)[O-])o1)NC(=O)c1ccccc1	none
O=C(CN1CCN(S(=O)(=O)c2ccc(F)cc2)CC1)Nc1ccc(Cl)c(C(F)(F)F)c1	tim10-1 inh 43.8 | tim10-1 confirm 38.6
Cc1ccc(N)cc1NC(=O)CN1CCOCC1	none
OCc1ccc(-c2nn(Cc3ccccc3)c3ccccc23)o1	tim10-1 inh 40.1 | tim10-1 confirm 29.8
Cc1cccc(C2=NN(c3ccccc3)[C@@H](C(=O)N3CCOC3=O)[C@@H]2C)c1	none (no result: NLRP3 yeast inh)
Cc1cccc(C2c3[nH]c4ccccc4c3CCN2C(=O)c2cc(CC(C)C)nc(C)n2)n1 (stereo unspecified)	none
CCCSc1oc(-c2ccco2)nc1S(=O)(=O)c1ccccc1	tim10-1 inh 42.8 | tim10-1 confirm inactive
Cn1cnc([N+](=O)[O-])c1S(=O)(=O)c1ccc(Cl)cc1	none (no result: TIM10 inh, NLRP3 yeast inh, tim23-1 inh, tim10-1 inh)
CCCCCCC(=O)N(O)C1CC(=O)N(c2ccc(Br)cc2)C1=O (stereo unspecified)	tim10-1 inh 42, PfHsp90 set2 119 | tim10-1 confirm inactive
CCNC(=S)NN=C1CCC(C(C)(C)C)CC1 (stereo unspecified)	none
CCc1ccc(-n2cc(-c3ccc([N+](=O)[O-])cc3)[nH]c2=S)cc1	none
COc1cccc(-c2nc3ccccc3c(=O)o2)c1	tim10-1 inh 48 | tim10-1 confirm 42
Cc1ccc(S(=O)(=O)N2CCC3(CC2)OCCN3S(=O)(=O)c2cccs2)cc1	none
CC1CCN(C(=O)c2ccc3c(c2NCCO)C(=O)c2ccccc2C3=O)CC1	tim10-1 inh 42 (no result: PfHsp90 set2) | tim10-1 confirm inactive
Cc1ccc(N2C(=O)CSC23C(=O)Nc2ccccc23)cc1 (stereo unspecified)	none
CCOC(=O)C1=C(N)Oc2ccc3ccccc3c2C1c1ccc(O)c(OC)c1 (stereo unspecified)	tim10-1 inh 40.1 | tim10-1 confirm inactive
Cc1cccc(C(=O)O/N=C2\CCCc3ccccc32)c1	tim10-1 inh 44 | tim10-1 confirm 36
COc1ccc(CNC(=O)COC(=O)CCc2c[nH]c3ccccc23)cc1	none
O=C(c1ccc2c(c1)OCO2)N1CCC2(CC1)Oc1ccc(F)cc1C(=O)C21CC(c2ccccc2)=NO1 (stereo unspecified)	tim10-1 inh 42 | tim10-1 confirm 34
Cc1cc(C)nc(Sc2ccc([N+](=O)[O-])cc2[N+](=O)[O-])n1	tim10-1 inh 47 | tim10-1 confirm 30
Cn1c(=O)n(C/C=C/c2ccccc2)c(=O)c2c1nc1n2CCCN1c1ccc(F)cc1	tim10-1 inh 46 | tim10-1 confirm inactive
COc1ccc(N2CC(C(=O)N3CCc4ccccc43)CC2=O)cc1 (stereo unspecified)	none
Cc1ccc(-c2nn(CCC#N)cc2C=C(C#N)C#N)cc1	tim10-1 inh 45 | tim10-1 confirm inactive
CCC(C)(C)C(=O)Nc1cccc(Cl)c1C	none
O=[N+]([O-])c1ccc(O)c(NC(=S)Nc2ccccc2)c1	tim10-1 inh 48 | tim10-1 confirm inactive
c1ccc(CN2CCN(C(c3ccccc3)c3ccccc3)CC2)cc1	none
O=S(=O)(c1ccc(Cl)cc1)N1CCC2(CC1)OCCN2S(=O)(=O)c1cccs1	tim10-1 inh 48 | tim10-1 confirm 29
COc1cc(C(C#N)N2N=C(c3ccccc3)CC2c2ccccc2)ccc1O (stereo unspecified)	tim10-1 inh 43 | tim10-1 confirm inactive
O=C(NS(=O)(=O)c1ccccc1)c1cccc(Br)c1	none
CC(=O)Nc1nc2c(C)c(Cl)ccc2s1	none
Cc1ccc(NS(=O)(=O)c2cc(NC(=O)c3ccc4c(c3)NC(=O)CS4)ccc2Cl)c(C)c1	none
Cc1ccc(-c2cc(=O)[nH][nH]2)c(C)c1	tim10-1 inh 44 | tim10-1 confirm inactive
N/C(=N\OC(=O)N1CCOCC1)c1ccc(Cl)cc1	tim10-1 inh 61 | tim10-1 confirm 49
COc1cc(OC)c(/C=N/NC(=O)COc2cccc3cccnc23)c(OC)c1	none
O=C(Nc1ccccc1)c1cccc(N2C(=O)C3C4CC(C(Br)C4Br)C3C2=O)c1 (stereo unspecified)	none
CC(C)c1ccc(NC(=O)N2CCN(S(=O)(=O)c3ccccc3)CC2)cc1	tim10-1 inh 41 | tim10-1 confirm inactive
CCN(c1nc(C)cc(OC)n1)S(=O)(=O)c1ccccc1	tim10-1 inh 40 | tim10-1 confirm inactive
COC(=O)c1ccccc1NC(=S)NC(=O)C1CCCCC1	tim10-1 inh 41 | tim10-1 confirm 34
CN(C)CCCN1c2ccccc2CCc2ccc(Cl)cc21	tim10-1 inh 53 | tim10-1 confirm 32
COC(=O)CN1C(=O)S/C(=C/c2ccc(N3CCCCC3)o2)C1=O	tim10-1 inh 54 | tim10-1 confirm 51
Cc1nc(SCc2nc3ccc(Cl)cc3[nH]2)c2oc3ccccc3c2n1	none
CC(C)Cn1c(=O)c2c(nc3n2CCCN3Cc2ccccc2)n(C)c1=O	tim10-1 inh 42 | tim10-1 confirm inactive

High-throughput results as filed in PubChem.
